Bioassay records: PubChem BioAssay, several laboratories
Mtb hypoxia rep – Mtb hypoxia fluorescent reporter inhibition; M. tuberculosis hypoxia-regulated fluorescent reporter, fluorescence; fluorescence inhibition, % (concentration not given with the values); 300,000 tested, 0.1% active; AID 1159583; in the data active = fluorescence inhibition mostly above about 23%, no sharp cut-off; inactive = mostly below about 17%
RecA intein inh – inhibitors of M. tuberculosis RecA intein splicing. P9WHJ3. cell-free RecA intein splicing, fluorescence. inhibition, % (concentration not given with the values). 290,000 tested, 0.75% active; in the data active = inhibition above about 30%
Target sequence (P9WHJ3 whole entry, looked up): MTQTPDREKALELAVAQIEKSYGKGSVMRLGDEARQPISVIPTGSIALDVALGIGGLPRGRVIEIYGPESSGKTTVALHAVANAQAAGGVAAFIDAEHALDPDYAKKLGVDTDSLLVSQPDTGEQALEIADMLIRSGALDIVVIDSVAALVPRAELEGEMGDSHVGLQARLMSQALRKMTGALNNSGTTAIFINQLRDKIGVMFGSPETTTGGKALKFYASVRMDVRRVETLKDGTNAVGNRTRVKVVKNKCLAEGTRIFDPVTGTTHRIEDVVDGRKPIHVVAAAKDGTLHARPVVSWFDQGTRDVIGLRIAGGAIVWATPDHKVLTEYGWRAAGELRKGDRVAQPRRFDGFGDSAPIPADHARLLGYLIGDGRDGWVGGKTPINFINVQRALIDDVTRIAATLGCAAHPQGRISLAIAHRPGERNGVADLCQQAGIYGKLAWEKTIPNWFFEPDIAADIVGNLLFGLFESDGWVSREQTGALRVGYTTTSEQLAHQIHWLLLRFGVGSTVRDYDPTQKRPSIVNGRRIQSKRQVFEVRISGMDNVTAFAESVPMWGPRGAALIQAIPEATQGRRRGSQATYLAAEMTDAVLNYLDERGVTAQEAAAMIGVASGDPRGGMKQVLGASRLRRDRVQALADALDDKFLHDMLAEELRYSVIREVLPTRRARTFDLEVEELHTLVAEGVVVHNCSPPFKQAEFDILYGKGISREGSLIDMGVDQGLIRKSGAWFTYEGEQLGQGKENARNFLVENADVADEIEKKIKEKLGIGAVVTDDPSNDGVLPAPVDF
Rv3671c inh – Rv3671c (M. tuberculosis) protease inhibition; P9WHR9; inhibition, % at 5.96 µM; 320,000 tested, 0.048% active; in the data active = inhibition above about 38%;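 note: extracellular domain of Rv3671c used as enzyme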
Mtb UGM inh – blocks M. tuberculosis UGM enzyme. P9WIQ1. purified UGM, fluorescence polarization probe displacement. inhibition, % at 10 µM. 320,000 tested, 0.06% active. AID 504406; in the data active = inhibition above about 10%, passing the limit was not always enough
Mtb bLac sens – beta-lactam sensitization of Mtb H37Rv; M. tuberculosis H37Rv growth with meropenem, percent inhibition; inhibition, % at 25 µM; 330,000 tested, 0.27% active; call rule not given here;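 note: growth measured after seven days incubation then overnight dye step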
Hits are given with their value; 0 = inactive; - = not tested or not shown. Most compounds without a hit are left out; they make up all but 0.77% or so of the library.

SMILES	Mtb hypoxia rep	RecA intein inh	Rv3671c inh	Mtb UGM inh	Mtb bLac sens
Cc1ccccc1NC(=S)N=Nc1c(O)n(C)c2ccc(S(=O)(=O)N3CCOCC3)cc12	0	41	0	0	0
Cc1ccc(C)c(-c2ccc(=O)n(Cc3cccc(Br)c3)n2)c1	0	30	0	0	0
C#CCCOC(=O)N1C2=NC(C(=O)OC)=C(C(=O)OC)C3N(C)c4ccccc4[C@]23CC1CO (some centres not stated)	0	-	-	-	-
O=C(/C=C/c1ccc2c(c1)OCO2)c1c(O)n(CCc2ccccc2)c(=O)[nH]c1=O	0	0	0	26	0
Cc1ccc(-n2cccc2/C=C2\C(=N)N3N=C(C(C)C)SC3=NC2=O)cc1	0	0	0	0	0
c1ccc(-c2nc(N3CCCCCC3)nc(-n3ccnc3)n2)cc1	-	46	0	0	0
COc1cccc(N=Nc2c(C)[nH]n(-c3ccccc3)c2=O)c1	0	0	0	0	0
CC1(OC(=O)c2cnc3ccccc3n2)C(=O)C=C2C=C(C3CC3)OC=C2C1=O (configuration not stated)	-	0	38	0	0
O=C(CCCN1C(=O)/C(=C\c2cccs2)SC1=S)Nc1ccc(O)cc1	0	67	0	0	0
CC(C)(O)C1CC[C@@](C)(C2CC[C@]3(C)C2C(O)CC2[C@@]4(C)CCC(O)C(C)(C)C4C(OC4OC(CO)C(O)C(O)C4OC4OC(CO)C(O)C(O)C4O)C[C@]23C)O1 (some centres not stated)	0	-	-	-	-
O=C(N/N=C/c1ccc([N+](=O)[O-])o1)c1ccccc1NS(=O)(=O)c1cccs1	-	40	0	0	0
CC(=O)Nc1cccc(OC(=O)COc2ccc(Br)cc2)c1	0	35	0	0	0
Cc1ccc(C(C[N+](=O)[O-])c2c(N)n(C)c(=O)n(C)c2=O)cc1 (configuration not stated)	-	0	0	0	0
COc1ccccc1NC(=O)c1sc2nc(Cc3ccccc3)cc(C(F)(F)F)c2c1N	0	0	0	30	0
O=C(N/C(=C\c1ccc([N+](=O)[O-])cc1)C(=O)N1CCCCC1)c1ccccc1	-	0	0	0	0
Cc1ccc(S(=O)(=O)N2CCN(C(=O)c3cc(S(=O)(=O)N4CCOCC4)c(Cl)cc3Cl)CC2)cc1	28	-	-	-	-
O=C(NN=Cc1ccc([N+](=O)[O-])o1)C(O)c1ccccc1 (configuration not stated)	24	-	-	-	-
Cc1cc(C)nc(NS(=O)(=O)c2ccc(N)cc2)n1	0	0	0	0	0
C=COC(=O)CSc1snc(SCC(=O)OC)c1C#N	-	33	0	0	0
CN1C(=O)C2C(C=Cc3ccccc3)N3C(=O)CN(CCO)C(=O)[C@@]3(C)C2C1=O (some centres not stated)	0	-	-	-	-
O=C(/C=C(\c1ccc(Cl)cc1)n1cncn1)c1ccc(Cl)cc1	36	0	0	0	0
CCCCS/C(=C(/C#N)C(N)=O)c1cc2c([nH]1)CCCC2	0	36	0	0	0
CCSc1nnc(NC(=O)[C@H](C)N2C(=O)C3CC=CCC3C2=O)s1 (some centres not stated)	30	0	0	0	0
Nc1ccc2c(c1)C(=O)c1ccccc1-2	0	0	0	0	0
COc1ccc2c(c1)c1nc3ccccc3nc1n2CC(=O)OC(C)C	0	0	0	19	0
SMILES	Mtb hypoxia rep	RecA intein inh	Rv3671c inh	Mtb UGM inh	Mtb bLac sens
CCOC(=O)C1C2COc3ccc(OC)cc3C2N2C(=O)CN(CC3CCCO3)C(=O)[C@@]12C (some centres not stated)	0	-	-	-	-
Cc1cccc(C)c1NC(=S)N=Nc1c(O)n(C)c2ccc(S(=O)(=O)N3CCOCC3)cc12	0	46	0	0	0
O=C(/C=C/c1ccccc1)c1c(O)n(CCc2ccccc2)c(=O)[nH]c1=O	0	0	0	0	0
CCOC(=O)C1=C(O)/C(=C/c2cn(CC(=O)NCC3CCCO3)c3ccccc23)SC1=Nc1ccc(C)cc1 (configuration not stated)	0	-	0	22	0
Cc1cc(Br)c2c(c1)/C(=C/C(=O)c1cccs1)C(=O)N2	0	78	0	0	0
Cc1nc([N+](=O)[O-])c(Sc2nc3ccccc3[nH]2)n1Cc1ccccc1	0	38	0	0	0
O=C1Nc2ccccc2/C1=C\C(=O)c1ccccc1	0	0	0	0	0
O=C(CSc1ccc(Cl)cc1)Nc1ccc(C2SCCS2)cc1	0	0	0	0	0
CNC(=C[N+](=O)[O-])NCCSCc1csc(CN(C)C)n1	0	-	-	-	-
O=C1Nc2ccc(Br)cc2/C1=C/C(=O)c1ccc2c(c1)OCO2	0	49	0	0	0
CC(C)CC(NC(=O)c1nc[nH]c1C(=O)NCCNC(=O)OC(C)(C)C)C(=O)CNCCNC(=O)c1[nH]cnc1C(=O)NC(C)C(=O)OC(C)(C)C (configuration not stated)	0	-	-	-	-
N#CCCn1cc(C=C2C(=O)NC(=O)NC2=O)c(-c2ccccc2)n1	0	0	0	0	0
O=C1C(Cl)=C(NCc2ccco2)C(=O)c2ccccc21	0	-	-	-	-
O=C(CSc1ncnc2c1nnn2Cc1ccccc1F)N1CCN(c2ccccc2)CC1	0	43	-	-	-
O=C(CCCN1C(=O)/C(=C\c2cccs2)SC1=S)Nc1ccc(O)cc1C(=O)O	0	32	0	0	0
CCCc1c(C)c2c(C)[nH]nc2oc1=O	0	41	0	0	0
CCC1=NN2C(=N)/C(=C\c3cccn3-c3ccc(OC)cc3)C(=O)N=C2S1	-	0	0	14	0
COc1cc2c(c(OC)c1OC)-c1c(cc3c(c1OC)OCO3)C(OC(C)=O)C(C)C(C)C2 (configuration not stated)	0	-	-	-	-
CCc1ccc(C2CC=C(C(=O)O)C(c3ccccc3)N2S(=O)(=O)c2ccc(C)cc2)cc1 (configuration not stated)	0	-	-	-	-
O=CN1CCN(C(=O)c2cccc([N+](=O)[O-])c2)CC1	0	0	0	0	0
O=c1oc(-c2ccc(O)c(O)c2)cc2cccc(O)c12	-	-	0	-	0
NC1=NCC(Cc2ccc(O)cc2)N1CCc1cc(C(F)(F)F)cc(C(F)(F)F)c1 (configuration not stated)	0	-	-	-	-
C(=N\Nc1nc2ccccc2[nH]1)/c1cccc2nccnc12	-	0	0	0	0
O=[N+]([O-])c1c(NCCCO)cc(Sc2ccc(Cl)cc2)c2nonc12	0	0	0	0	0
CCOC(=O)Cc1c(C)c2c(C)[nH]nc2oc1=O	0	39	0	0	0
Cn1nc([N+](=O)[O-])c(C(C#N)c2ccccn2)c(Cl)c1=O (configuration not stated)	0	46	0	0	0
CCOC(=O)/C(C#N)=C\c1ccc(O)c(OC)c1	0	40	0	0	0
O=C(/C=C(\c1ccccc1)n1cncn1)c1ccccc1	0	0	0	0	0
COc1ccc(/C(=C\Nc2ccc(C)c(C)c2)C(C)=O)cc1OC	0	0	0	0	0
